Measurements: PubChem BioAssay (Tox21)
Results filed as inconclusive are left out. Activity calls are given as the source filed them. Unless noted, calls follow the shape of the full dose curve.

Tests used:
[1] = Nuclear factor erythroid 2-related factor 2/antioxidant responsive element (Nrf2/ARE) small molecule agonists: qHTS cell viability counter screen in human keratinocytes (AID 1919968; active = well fitted curve in the direction sought with a large enough effect in the repeat runs; an effect the other way counts as inactive or inconclusive; also: nearly all actives have a fitted effect of over 55% in size)
How it was run: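 Viability counter-screen: KeratinoSens reporter cells, DMSO-delivered compounds, 23 h at 37 C, CellTiter-Fluor fluorescence.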

[2] = Nuclear factor erythroid 2-related factor 2/antioxidant responsive element (Nrf2/ARE) small molecule agonists: luciferase reporter gene qHTS assay in human keratinocytes (AID 1919969); also: nearly all actives have a fitted effect of over 35% in size
[3] = molecular target: Gonadotropin-releasing hormone receptor (Homo sapiens) (UniProt P30968); test: Human gonadotropin-releasing hormone receptor (GnRHR) small molecule agonists, calcium flux assay in GnRHR-HEK293 cells (AID 1920063); also: nearly all actives have a fitted effect of over 35% in size
Chain of Gonadotropin-releasing hormone receptor (Homo sapiens) (P30968 whole entry, looked up): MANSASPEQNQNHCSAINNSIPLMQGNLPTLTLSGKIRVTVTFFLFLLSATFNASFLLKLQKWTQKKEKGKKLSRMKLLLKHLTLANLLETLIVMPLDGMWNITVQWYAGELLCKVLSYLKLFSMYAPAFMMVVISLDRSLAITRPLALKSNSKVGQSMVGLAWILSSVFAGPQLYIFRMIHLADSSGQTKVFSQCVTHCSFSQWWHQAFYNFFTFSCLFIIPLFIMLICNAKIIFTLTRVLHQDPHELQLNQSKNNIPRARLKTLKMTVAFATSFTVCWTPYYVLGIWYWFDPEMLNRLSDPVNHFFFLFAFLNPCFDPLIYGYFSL
How it was run: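 Tox21-format agonist screen using human GnRHR-expressing HEK293 cells and a fluorescent calcium dye; kinetic 3-min fluorescence reading after compound addition, 15-point concentration series run in triplicate.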

[4] = molecular target: KiSS-1 receptor (Homo sapiens) (UniProt Q969F8); test: Human kisspeptin (KISS1R) small molecule agonists, calcium flux assay in KISS1R-HEK293 cells (AID 1920064; active = well fitted curve in the direction sought with a large enough effect in the repeat runs; an effect the other way counts as inactive or inconclusive)
Chain of KiSS-1 receptor (Homo sapiens) (Q969F8 whole entry, looked up): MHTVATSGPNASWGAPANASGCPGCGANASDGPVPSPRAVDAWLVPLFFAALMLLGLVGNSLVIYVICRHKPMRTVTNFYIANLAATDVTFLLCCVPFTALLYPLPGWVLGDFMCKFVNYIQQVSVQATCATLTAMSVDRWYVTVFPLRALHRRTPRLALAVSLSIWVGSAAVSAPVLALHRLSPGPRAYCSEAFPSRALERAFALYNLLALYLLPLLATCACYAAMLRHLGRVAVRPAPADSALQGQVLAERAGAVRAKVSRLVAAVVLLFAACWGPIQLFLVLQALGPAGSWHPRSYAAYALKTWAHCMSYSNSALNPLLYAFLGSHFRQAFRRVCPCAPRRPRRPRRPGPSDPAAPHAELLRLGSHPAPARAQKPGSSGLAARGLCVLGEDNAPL
How it was run: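 Intracellular calcium mobilization in KISS1R-HEK293 cells was recorded by fluorescence (Ex/Em 480/540) for 3 min following compound addition to cells pre-loaded 1 h with calcium dye.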

[5] = G protein-coupled receptor (GPCR) small molecule agonists, calcium flux assay: HEK293 wild type cell line counter screen (AID 1920065)
How it was run: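 In this agonist-mode screen, ATP is the positive control and DMSO the vehicle. Cells grow 18 h before a 1 h dye incubation at 37 C; signal is taken at Ex/Em 480/540 over 3 min.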

[6] = p53 small molecule agonists, cell-based qHTS assay with human liver microsomes (AID 1963577)
How it was run: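 Compounds act here after metabolic activation: human liver microsomes and NADPH, both at 0.5 mg/mL final, were co-added to p53RE-bla cells. Incubation ran 16 h at 37 C, followed by LiveBLAzer detection.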

[7] = p53 small molecule agonists, cell-based qHTS assay with rat liver microsomes (AID 1963578)
How it was run: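 Read-out is beta-lactamase reporter fluorescence (LiveBLAzer, 2 h, room temperature, dark) in p53RE-bla cells treated 16 h at 37 C with compound, rat liver microsomes and NADPH, both 0.5 mg/mL final.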

[8] = p53 small molecule agonists, cell-based qHTS assay with human liver microsomes: qHTS cell viability counter screen (AID 1963579); also: nearly all actives have a fitted effect of over 45% in size
How it was run: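 Cells carrying the p53 response-element beta-lactamase reporter are treated for 16 h at 37 C with test compounds in the presence of human liver microsomes and NADPH (both 0.5 mg/mL final); ATP-based CellTiter-Glo luminescence then reports viability.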

[9] = p53 small molecule agonists, cell-based qHTS assay with rat liver microsomes: qHTS cell viability counter screen (AID 1963580); also: nearly all actives have a fitted effect of over 45% in size
How it was run: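 In HCT-116 cells carrying a p53 response element-bla reporter, compounds were metabolically activated in situ by rat liver microsomes with NADPH over 16 h. Cell ATP content then served as the cytotoxicity measure.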

[10] = p53 small molecule agonists, cell-based qHTS assay: qHTS cell viability counter screen (AID 1963581); also: nearly all actives have a fitted effect of over 45% in size
How it was run: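 Compounds are pinned onto HCT-116 p53RE-bla cells and left 16 h at 37 C. Following the reporter FRET read, ATP is quantified by CellTiter-Glo luminescence after 30 min at room temperature.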

[11] = p53 small molecule agonists, cell-based qHTS assay (AID 1963582; active = well fitted activation curve with a large enough effect in the signal ratio in the repeat runs, not every such curve was filed as active; the % refers to the signal ratio)
How it was run: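 Agonist activity was scored from beta-lactamase FRET fluorescence in p53RE-bla cells treated 16 h at 37 C with compounds in DMSO, substrate incubation being 2 h at room temperature.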

[12] = molecular target: 5-hydroxytryptamine receptor 2A (Homo sapiens) (UniProt P28223); test: 5-hydroxytryptamine receptor 2A (HTR2A) small molecule antagonists, cell-based qHTS assay (AID 1963586); also: nearly all actives have a fitted effect of over 45% in size
Chain of 5-hydroxytryptamine receptor 2A (Homo sapiens) (P28223 whole entry, looked up): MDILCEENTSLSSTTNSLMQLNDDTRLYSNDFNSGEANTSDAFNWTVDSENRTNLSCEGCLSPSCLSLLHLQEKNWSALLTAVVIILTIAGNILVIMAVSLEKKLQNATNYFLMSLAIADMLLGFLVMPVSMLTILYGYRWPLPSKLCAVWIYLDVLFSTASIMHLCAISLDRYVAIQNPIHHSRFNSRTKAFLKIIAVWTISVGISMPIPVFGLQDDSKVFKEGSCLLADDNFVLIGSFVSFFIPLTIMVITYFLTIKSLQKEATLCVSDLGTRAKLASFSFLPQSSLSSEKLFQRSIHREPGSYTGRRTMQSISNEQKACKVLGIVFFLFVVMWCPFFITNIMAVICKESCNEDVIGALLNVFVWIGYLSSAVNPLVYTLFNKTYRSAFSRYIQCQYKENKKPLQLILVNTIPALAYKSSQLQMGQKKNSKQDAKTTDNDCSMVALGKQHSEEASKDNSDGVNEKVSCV
How it was run: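 Antagonist-mode intracellular calcium assay: DOI (4 nM) added after 5 min compound pre-incubation at room temperature to dye-loaded HTR2A-CHO cells. Fluorescence followed for 3 min, sampled every second.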

[13] = molecular target: 5-hydroxytryptamine receptor 2A (Homo sapiens) (UniProt P28223); test: 5-hydroxytryptamine receptor 2A (HTR2A) small molecule agonists, cell-based qHTS assay (AID 1963587); also: nearly all actives have a fitted effect of over 30% in size
How it was run: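 HTR2A-CHO cells, plated 18 h at 37 C/5% CO2, dye-loaded 1 h at 37 C; compounds in DMSO added by pin tool (agonist mode). Intracellular calcium flux read as kinetic fluorescence on FDSS over 2 min at 1 s intervals.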

[14] = molecular target: Muscarinic acetylcholine receptor M1 (Homo sapiens) (UniProt P11229); test: Cholinergic receptor muscarinic 1 (CHRM1) small molecule antagonists, cell-based qHTS assay (AID 1963588); also: nearly all actives have a fitted effect of over 40% in size
Chain of Muscarinic acetylcholine receptor M1 (Homo sapiens) (P11229 whole entry, looked up): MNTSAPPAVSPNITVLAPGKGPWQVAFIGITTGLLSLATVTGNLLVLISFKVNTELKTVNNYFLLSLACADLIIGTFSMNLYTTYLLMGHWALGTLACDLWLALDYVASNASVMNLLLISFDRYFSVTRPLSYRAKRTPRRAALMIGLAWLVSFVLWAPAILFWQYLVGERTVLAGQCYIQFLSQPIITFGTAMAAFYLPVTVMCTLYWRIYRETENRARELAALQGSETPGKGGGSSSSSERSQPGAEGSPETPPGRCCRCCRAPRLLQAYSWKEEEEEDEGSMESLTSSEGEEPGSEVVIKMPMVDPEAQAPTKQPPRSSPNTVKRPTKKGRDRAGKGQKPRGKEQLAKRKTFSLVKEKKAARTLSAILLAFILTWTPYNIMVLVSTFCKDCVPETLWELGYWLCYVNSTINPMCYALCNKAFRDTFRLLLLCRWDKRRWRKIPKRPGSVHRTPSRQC
How it was run: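 CHRM1-CHO calcium-flux assay, antagonist mode. Cells were seeded 18 h, dye-loaded 1 h at 37 C and given compound for 5 min at RT, then acetylcholine was added at 50nM. FDSS fluorescence was read 3 min; 15 concentrations, three runs.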

[15] = molecular target: Muscarinic acetylcholine receptor M1 (Homo sapiens) (UniProt P11229); test: Cholinergic receptor muscarinic 1 (CHRM1) small molecule agonists, cell-based qHTS assay (AID 1963589); also: nearly all actives have a fitted effect of over 35% in size
How it was run: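 Stable CHRM1-CHO cells (human receptor) were incubated 18 h, dye-loaded for 1 h at 37 C and exposed to test compounds for agonist activity, with calcium-dependent fluorescence followed kinetically.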

[16] = cAMP Responsive Elements (CRE) small molecule agonists, cell-based qHTS assay (AID 1963590)
How it was run: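 FRET-based beta-lactamase readout (LiveBLAzer B/G, 2 h RT) quantified CRE activation in HEK 293T CRE-bla cells after 3 h treatment with DMSO-dissolved compounds.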

[17] = cAMP Responsive Elements (CRE) small molecule antagonists, cell-based qHTS assay (AID 1963591; active = well fitted inhibition curve with a large enough effect in the signal ratio in the repeat runs, not every such curve was filed as active; the % refers to the signal ratio)
How it was run: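 qHTS in CRE-bla HEK 293T cells: compound in DMSO, then 0.25 uM NKH477 (final), 3 h at 37 °C/5% CO2; beta-lactamase FRET read-out after 2 h substrate incubation.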

[18] = molecular target: Beta-2 adrenergic receptor (Homo sapiens) (UniProt P07550); test: Adrenergic beta2 receptor (ADRB2) small molecule antagonists, cell-based qHTS assay (AID 1963592); also: series mostly up to about 92 µM; nearly all actives have a fitted effect of over 50% in size
Chain of Beta-2 adrenergic receptor (Homo sapiens) (P07550 whole entry, looked up): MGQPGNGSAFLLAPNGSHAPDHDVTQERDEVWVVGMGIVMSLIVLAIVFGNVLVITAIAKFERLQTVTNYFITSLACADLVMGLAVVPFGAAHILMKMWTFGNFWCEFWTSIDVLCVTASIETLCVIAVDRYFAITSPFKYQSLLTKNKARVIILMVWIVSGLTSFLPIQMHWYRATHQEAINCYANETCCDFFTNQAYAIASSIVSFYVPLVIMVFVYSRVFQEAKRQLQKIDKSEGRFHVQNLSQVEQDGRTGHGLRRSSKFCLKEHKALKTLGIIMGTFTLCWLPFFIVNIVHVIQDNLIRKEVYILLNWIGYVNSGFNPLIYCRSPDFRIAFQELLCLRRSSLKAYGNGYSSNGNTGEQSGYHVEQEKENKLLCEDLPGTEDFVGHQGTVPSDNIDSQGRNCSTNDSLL
How it was run: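 Cells (CHO, stable ADRB2 overexpression) incubated 18-20hr at 37C; compounds added from DMSO; agonist mix (1nM isoproterenol, 100uM IBMX, 25uM Ro-20-1724) added; 0.5hr RT; d2-cAMP and anti-cAMP-cryptate added; 1hr RT; 665/615 nm read.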

[19] = molecular target: Beta-2 adrenergic receptor (Homo sapiens) (UniProt P07550); test: Adrenergic beta2 receptor (ADRB2) small molecule agonists, cell-based qHTS assay (AID 1963593);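 also: CHO cells stably overexpressing human ADRB2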
How it was run: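 CHO cells stably over-expressing ADRB2 were plated overnight at 37C, then dosed with compounds plus a stimulation mix containing 100uM IBMX and 25uM Ro-20-1724 for 0.5hr at room temperature. cAMP was measured by HTRF competition, 1hr.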

[20] = molecular target: D(2) dopamine receptor (Homo sapiens) (UniProt P14416); test: Dopamine D2 receptor (DRD2) small molecule agonists, cell-based qHTS assay (AID 1963594); also: nearly all actives have a fitted effect of over 35% in size
Chain of D(2) dopamine receptor (Homo sapiens) (P14416 whole entry, looked up): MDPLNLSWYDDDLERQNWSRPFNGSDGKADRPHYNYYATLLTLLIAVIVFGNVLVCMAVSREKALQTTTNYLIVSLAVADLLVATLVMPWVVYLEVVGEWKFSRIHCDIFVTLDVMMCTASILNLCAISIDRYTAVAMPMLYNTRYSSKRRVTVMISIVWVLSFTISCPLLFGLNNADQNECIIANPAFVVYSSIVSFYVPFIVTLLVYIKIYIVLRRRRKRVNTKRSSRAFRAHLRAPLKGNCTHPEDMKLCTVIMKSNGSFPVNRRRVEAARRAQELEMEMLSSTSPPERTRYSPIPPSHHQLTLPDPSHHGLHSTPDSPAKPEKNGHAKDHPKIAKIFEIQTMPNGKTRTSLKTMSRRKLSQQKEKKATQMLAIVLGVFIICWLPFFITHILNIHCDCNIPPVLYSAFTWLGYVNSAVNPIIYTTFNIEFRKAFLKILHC
How it was run: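 HEK293 cells stably expressing DRD2 were cultured 24 h at 37 C, then given Ro20-1724 (0.1 mM final) and compounds for 10 min at room temperature. NKH477 (200nM) was then added for 30 min. cAMP was read by HTRF.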

Measured: Potency

CSc1ccc(C(=O)c2[nH]c(=O)[nH]c2C)cc1
inactive: all assays above

Cc1ccccc1C(N)=O
inactive: all assays above

CC(=O)c1cc(C)oc1C
inactive: all assays above

CCCCCCCCSCCO
inactive: all assays above

COC(=O)c1ccccc1C(=O)O
inactive: all assays above

Cn1c(=O)c2[nH]c(Br)nc2n(C)c1=O
inactive: all assays above

C=CCn1cc[n+](C)c1
inactive: all assays above
